# Values joined by “and” are separate entries in the source; they are usually repeats but may differ in a detail not shown here. Equal values may be shown once. Hit rate of the full screen: of about 5,500 compounds, about 2,000 (36%) were called active. Inconclusive results (about 18%) are left out. The list shows a part of the results. Values without a mark were called inactive. Cut-off read from the data, not from the text of the source: active = normalized growth mostly below about 0.91 (no sharp cut-off); inconclusive = no clear call, values can overlap the other calls; inactive = mostly above about 0.92.
# Assay: chemical genetic growth profiling, strain panel (AID 1159580);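 note: tested at 20 µM; growth read once vehicle control cultures reached saturation at 30 °C; 1 = growth at the plate median or of vehicle wells; lower values mean less growth of the strain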
# Conditions: growth OD
structure (smiles),measurement,setting,value
O=C(c1ccc(Cl)cc1)N1CCN(c2ccc(C(F)(F)F)cn2)CC1,normalized growth,"S. cerevisiae deletion strains, locus YAL013W, strain DEP1, active compounds read low",0.934
same,normalized growth,"S. cerevisiae deletion strains, locus YAR019C, strain CDC15, active compounds read low",0.973
same,normalized growth,"S. cerevisiae deletion strains, locus YBL105C, strain PKC1, active compounds read low",0.992
same,normalized growth,"S. cerevisiae deletion strains, locus YBR135W, strain CKS1, active compounds read low",0.997
same,normalized growth,"S. cerevisiae deletion strains, locus YBR136W, strain MEC1, active compounds read low",0.988
same,normalized growth,"S. cerevisiae deletion strains, locus YBR160W, strain CDC28, active compounds read low",0.973
same,normalized growth,"S. cerevisiae deletion strains, locus YBR229C, strain ROT2, active compounds read low",0.824 (active)
same,normalized growth,"S. cerevisiae deletion strains, locus YDL017W, strain CDC7, active compounds read low",0.995
same,normalized growth,"S. cerevisiae deletion strains, locus YDL028C, strain MPS1, active compounds read low",0.968
same,normalized growth,"S. cerevisiae deletion strains, locus YDL101C, strain DUN1, active compounds read low",0.986 and 0.988
same,normalized growth,"S. cerevisiae deletion strains, locus YDL108W, strain KIN28, active compounds read low",0.979
same,normalized growth,"S. cerevisiae deletion strains, locus YDL132W, strain cdc53, active compounds read low",0.988
same,normalized growth,"S. cerevisiae deletion strains, locus YDL214C, strain PRR2, active compounds read low",0.937
same,normalized growth,"S. cerevisiae deletion strains, locus YDR052C, strain DBF4, active compounds read low",1
same,normalized growth,"S. cerevisiae deletion strains, locus YDR054C, strain cdc34, active compounds read low",0.978
same,normalized growth,"S. cerevisiae deletion strains, locus YDR150W, strain NUM1, active compounds read low",0.843
same,normalized growth,"S. cerevisiae deletion strains, locus YDR226W, strain ADK1, active compounds read low",0.979
same,normalized growth,"S. cerevisiae deletion strains, locus YDR477W, strain SNF1, active compounds read low",0.936
same,normalized growth,"S. cerevisiae deletion strains, locus YEL061C, strain CIN8, active compounds read low",0.8 (active)
same,normalized growth,"S. cerevisiae deletion strains, locus YER123W, strain YCK3, active compounds read low",0.913
same,normalized growth,"S. cerevisiae deletion strains, locus YER133W, strain GLC7, active compounds read low",0.955
same,normalized growth,"S. cerevisiae deletion strains, locus YFL009W, strain cdc4, active compounds read low",0.967
same,normalized growth,"S. cerevisiae deletion strains, locus YFL029C, strain CAK1, active compounds read low",0.981
same,normalized growth,"S. cerevisiae deletion strains, locus YFR003C, strain YPI1, active compounds read low",0.993
same,normalized growth,"S. cerevisiae deletion strains, locus YFR019W, strain FAB1, active compounds read low",0.968
same,normalized growth,"S. cerevisiae deletion strains, locus YFR028C, strain CDC14, active compounds read low",0.978
same,normalized growth,"S. cerevisiae deletion strains, locus YGR040W, strain KSS1, active compounds read low",0.954
same,normalized growth,"S. cerevisiae deletion strains, locus YGR052W, strain FMP48, active compounds read low",0.978
same,normalized growth,"S. cerevisiae deletion strains, locus YGR078C, strain PAC10, active compounds read low",0.933
same,normalized growth,"S. cerevisiae deletion strains, locus YGR092W, strain DBF2, active compounds read low",0.89
same,normalized growth,"S. cerevisiae deletion strains, locus YGR229C, strain SMI1, active compounds read low",0.551 (active)
same,normalized growth,"S. cerevisiae deletion strains, locus YHR030C, strain SLT2, active compounds read low",0.0888 (active) and 0.729 (active)
same,normalized growth,"S. cerevisiae deletion strains, locus YHR079C, strain IRE1, active compounds read low",0.88
same,normalized growth,"S. cerevisiae deletion strains, locus YHR082C, strain KSP1, active compounds read low",0.96
same,normalized growth,"S. cerevisiae deletion strains, locus YHR087W, strain rtc3, active compounds read low",0.947
same,normalized growth,"S. cerevisiae deletion strains, locus YHR205W, strain SCH9, active compounds read low",0.857
same,normalized growth,"S. cerevisiae deletion strains, locus YIL147C, strain SLN1, active compounds read low",0.986
same,normalized growth,"S. cerevisiae deletion strains, locus YJL095W, strain BCK1, active compounds read low",0.892
same,normalized growth,"S. cerevisiae deletion strains, locus YJL128C, strain PBS2, active compounds read low",0.942
same,normalized growth,"S. cerevisiae deletion strains, locus YJL157C, strain FAR1, active compounds read low",0.979
same,normalized growth,"S. cerevisiae deletion strains, locus YJR016C, strain ILV3, active compounds read low",0.986
same,normalized growth,"S. cerevisiae deletion strains, locus YJR043C, strain POL32, active compounds read low",0.993
same,normalized growth,"S. cerevisiae deletion strains, locus YJR066W, strain TOR1 (second series), active compounds read low",0.974
same,normalized growth,"S. cerevisiae deletion strains, locus YJR066W, strain TOR1, active compounds read low",0.891
same,normalized growth,"S. cerevisiae deletion strains, locus YJR075W, strain HOC1, active compounds read low",1.11 [resistant] (active)
same,normalized growth,"S. cerevisiae deletion strains, locus YKL048C, strain ELM1, active compounds read low",0.963
same,normalized growth,"S. cerevisiae deletion strains, locus YKL067W, strain YNK1, active compounds read low",0.925
same,normalized growth,"S. cerevisiae deletion strains, locus YKL101W, strain HSL1, active compounds read low",0.911
same,normalized growth,"S. cerevisiae deletion strains, locus YKL193C, strain SDS22, active compounds read low",0.988
same,normalized growth,"S. cerevisiae deletion strains, locus YKL203C, strain TOR2, active compounds read low",1.02
same,normalized growth,"S. cerevisiae deletion strains, locus YLR039C, strain RIC1, active compounds read low",1.16
same,normalized growth,"S. cerevisiae deletion strains, locus YLR058C, strain SHM2 (second series), active compounds read low",0.974
same,normalized growth,"S. cerevisiae deletion strains, locus YLR085C, strain ARP6, active compounds read low",0.436 (active)
same,normalized growth,"S. cerevisiae deletion strains, locus YLR113W, strain HOG1, active compounds read low",0.813 (active)
same,normalized growth,"S. cerevisiae deletion strains, locus YLR133W, strain CKI1, active compounds read low",0.95
same,normalized growth,"S. cerevisiae deletion strains, locus YLR262C, strain YPT6, active compounds read low",1.1
same,normalized growth,"S. cerevisiae deletion strains, locus YLR403W, strain SFP1, active compounds read low",0.957
same,normalized growth,"S. cerevisiae deletion strains, locus YML070W, strain DAK1, active compounds read low",0.921
same,normalized growth,"S. cerevisiae deletion strains, locus YML094W, strain GIM5, active compounds read low",0.802 (active)
same,normalized growth,"S. cerevisiae deletion strains, locus YMR001C, strain CDC5, active compounds read low",0.977
same,normalized growth,"S. cerevisiae deletion strains, locus YMR205C, strain PFK2 (second series), active compounds read low",0.957
same,normalized growth,"S. cerevisiae deletion strains, locus YMR219W, strain ESC1, active compounds read low",0.958
same,normalized growth,"S. cerevisiae deletion strains, locus YMR263W, strain SAP30, active compounds read low",0.963
same,normalized growth,"S. cerevisiae deletion strains, locus YMR277W, strain FCP1, active compounds read low",0.962
same,normalized growth,"S. cerevisiae deletion strains, locus YMR307W, strain GAS1, active compounds read low",0.272 (active)
same,normalized growth,"S. cerevisiae deletion strains, locus YNL006W, strain LST8, active compounds read low",0.983
same,normalized growth,"S. cerevisiae deletion strains, locus YNL020C, strain ARK1, active compounds read low",0.956
same,normalized growth,"S. cerevisiae deletion strains, locus YNL153C, strain GIM3, active compounds read low",0.911 (active)
same,normalized growth,"S. cerevisiae deletion strains, locus YNL161W, strain CBK1, active compounds read low",0.994
same,normalized growth,"S. cerevisiae deletion strains, locus YNL183C, strain NPR1, active compounds read low",0.979
same,normalized growth,"S. cerevisiae deletion strains, locus YNL207W, strain RIO2, active compounds read low",0.985
same,normalized growth,"S. cerevisiae deletion strains, locus YNL222W, strain SSU72, active compounds read low",0.982
same,normalized growth,"S. cerevisiae deletion strains, locus YNL298W, strain CLA4 (second series), active compounds read low",0.563 (active)
same,normalized growth,"S. cerevisiae deletion strains, locus YNL307C, strain MCK1 (second series), active compounds read low",0.931
same,normalized growth,"S. cerevisiae deletion strains, locus YNL322C, strain KRE1, active compounds read low",0.982
same,normalized growth,"S. cerevisiae deletion strains, locus YNR030W, strain Alg12, active compounds read low",0.861 (active)
same,normalized growth,"S. cerevisiae deletion strains, locus YOL006C, strain TOP1, active compounds read low",0.661 (active)
same,normalized growth,"S. cerevisiae deletion strains, locus YOL078W, strain AVO1, active compounds read low",0.982
same,normalized growth,"S. cerevisiae deletion strains, locus YOL136C, strain PFK27, active compounds read low",0.908
same,normalized growth,"S. cerevisiae deletion strains, locus YOR061W, strain CKA2, active compounds read low",0.965
same,normalized growth,"S. cerevisiae deletion strains, locus YOR119C, strain RIO1, active compounds read low",0.958
same,normalized growth,"S. cerevisiae deletion strains, locus YOR231W, strain MKK1, active compounds read low",0.853
same,normalized growth,"S. cerevisiae deletion strains, locus YOR329C, strain SCD5, active compounds read low",0.992
same,normalized growth,"S. cerevisiae deletion strains, locus YPL031C, strain PHO85, active compounds read low",0.941
same,normalized growth,"S. cerevisiae deletion strains, locus YPL055C, strain LGE1, active compounds read low",0.919
same,normalized growth,"S. cerevisiae deletion strains, locus YPL153C, strain RAD53, active compounds read low",0.93
same,normalized growth,"S. cerevisiae deletion strains, locus YPL204W, strain HRR25, active compounds read low",0.963
same,normalized growth,"S. cerevisiae deletion strains, locus YPL209C, strain IPL1, active compounds read low",0.991
same,normalized growth,"S. cerevisiae deletion strains, locus YPL241C, strain CIN2, active compounds read low",1.01
same,normalized growth,"S. cerevisiae deletion strains, locus YPL256C, strain CLN2, active compounds read low",0.8 (active)
same,normalized growth,"S. cerevisiae deletion strains, locus YPR025C, strain CCL1, active compounds read low",0.987
same,normalized growth,"S. cerevisiae deletion strains, locus YPR106W, strain ISR1, active compounds read low",0.975
same,normalized growth,"S. cerevisiae deletion strains, locus YPR111W, strain DBF20, active compounds read low",0.955
same,normalized growth,"S. cerevisiae deletion strains, locus YPR135W, strain CTF4, active compounds read low",0.671
same,normalized growth,"S. cerevisiae deletion strains, strain NNK1, active compounds read low",0.977
same,normalized growth,"S. cerevisiae deletion strains, strain TSCII, active compounds read low",0.972
same,normalized growth,"S. cerevisiae strains, strain wild type, active compounds read low",0.862 (active)

# — PubChem BioAssay AID1159580 (chemical genetic matrix, 2015)
